{"source": "PubChem BioAssay (NCATS)", "key": {"[1]": {"experiment": "Nrf2 qHTS screen for inhibitors: Validation (AID 493153; active = well fitted inhibition curve with a large enough effect in the main read-out, with a control signal flat, not every such curve was filed as active; note: potency is the fitted concentration of half-maximal effect)", "details": "Potency: luciferase luminescence; viability change: measured here: cytotoxicity max response", "procedure,_shortened": "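Concentration-response on A549 ARE_Fluc reporter cells exposed 18-24 h at 37 C, 5% CO2. Cytotoxicity read first by CellTiter-Fluor fluorescence (Ex 405/Em 525), then Nrf2 inhibition by BugLite luminescence after 15 min.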"}, "[2]": {"experiment": "qHTS for Inhibitors of Cell Surface uPA Generation: Validation Assay (AID 493164)", "procedure,_shortened": "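ATP-Lite luminescence read-out: ATP remains high when uPA activity-dependent LF translocation into the cytoplasm is blocked. RAW 264.7 cells, 18 h compound exposure at 37 C; 7-point titration, 2.45 nM to 38.3 uM final.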"}, "[3]": {"target": "Peptidyl-prolyl cis-trans isomerase NIMA-interacting 1 (Homo sapiens) (UniProt Q13526)", "sequence (Q13526 whole entry, looked up)": "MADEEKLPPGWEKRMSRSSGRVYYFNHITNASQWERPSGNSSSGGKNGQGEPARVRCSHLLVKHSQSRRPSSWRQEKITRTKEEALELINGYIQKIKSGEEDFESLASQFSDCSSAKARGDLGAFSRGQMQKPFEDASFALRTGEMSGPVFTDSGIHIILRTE", "experiment": "qHTS Validation Assay to Find Inhibitors of Pin1 (AID 504536; active = well fitted inhibition curve with a large enough effect in the polarisation, with a control signal flat, not every such curve was filed as active; the % refers to the polarisation)", "procedure,_shortened": "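Fluorescence polarization competition: compounds (titration) displace HiFluor-488-labeled Pin1-1b peptide from Pin1 (0.3 uM final) in pH 7.5 HEPES buffer with DTT, 10 min at room temperature; %Activity normalized to no-enzyme wells, curves fitted.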"}, "[4]": {"target": "Phosphoglycerate kinase, glycosomal (Trypanosoma brucei brucei) (UniProt P07378)", "sequence (P07378 whole entry, looked up)": "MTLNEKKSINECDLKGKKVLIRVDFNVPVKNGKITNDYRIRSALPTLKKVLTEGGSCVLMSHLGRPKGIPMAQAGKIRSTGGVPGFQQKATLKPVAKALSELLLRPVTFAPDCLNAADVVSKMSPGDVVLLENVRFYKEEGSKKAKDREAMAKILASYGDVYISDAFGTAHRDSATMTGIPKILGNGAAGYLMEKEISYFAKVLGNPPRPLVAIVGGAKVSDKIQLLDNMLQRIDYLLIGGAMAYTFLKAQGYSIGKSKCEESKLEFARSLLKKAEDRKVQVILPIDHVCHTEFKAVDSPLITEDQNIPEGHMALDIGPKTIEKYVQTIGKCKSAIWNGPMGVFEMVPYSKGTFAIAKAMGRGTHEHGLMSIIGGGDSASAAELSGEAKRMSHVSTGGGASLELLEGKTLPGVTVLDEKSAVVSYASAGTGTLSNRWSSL", "experiment": "qHTS Validation Assay to Find Inhibitors of Phosphoglycerate Kinase (AID 504547)", "procedure,_shortened": "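Luminescence end-point (Kinase-Glo Plus, 10 min) after a 60 min room-temperature coupled reaction. GAPDH at 100nM final supplies 1,3-BPG to PGK. Buffer: 100mM TEA pH 7.6, 5mM MgCl2, 0.01% Tween-20. Wells lacking PGK served as controls.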"}, "[5]": {"target": "phosphoglycerate mutase (Leishmania major) (UniProt Q4Q090)", "sequence (Q4Q090 1-553)": "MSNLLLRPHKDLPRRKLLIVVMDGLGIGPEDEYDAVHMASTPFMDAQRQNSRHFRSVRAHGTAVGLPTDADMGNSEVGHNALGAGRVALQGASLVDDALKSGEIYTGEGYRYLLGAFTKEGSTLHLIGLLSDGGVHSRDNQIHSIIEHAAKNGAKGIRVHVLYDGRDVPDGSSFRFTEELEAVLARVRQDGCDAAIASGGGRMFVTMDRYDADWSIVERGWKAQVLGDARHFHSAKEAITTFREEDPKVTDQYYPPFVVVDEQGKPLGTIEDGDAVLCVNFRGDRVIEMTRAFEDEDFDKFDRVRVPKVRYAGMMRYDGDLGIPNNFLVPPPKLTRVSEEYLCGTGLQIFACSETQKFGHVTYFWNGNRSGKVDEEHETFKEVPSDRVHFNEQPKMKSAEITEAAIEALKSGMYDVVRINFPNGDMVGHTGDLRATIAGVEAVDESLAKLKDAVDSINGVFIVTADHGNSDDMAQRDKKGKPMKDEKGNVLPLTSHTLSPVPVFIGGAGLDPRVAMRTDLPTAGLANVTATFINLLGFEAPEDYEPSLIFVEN", "experiment": "qHTS Validation Assay to Find Inhibitors of Phosphoglycerate Mutase (AID 504548); note: series mostly up to about 58 µM", "procedure,_shortened": "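Lm PGAM 1.25nM final; 100 mM TEA pH 7.6, 5 mM MgCl2, 0.01% Tween-20; 45 min RT; Kinase-GloPlus, 10 min; end-point luminescence. Enzyme-free wells as negative controls.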"}, "[6]": {"target": "Ubiquitin carboxyl-terminal hydrolase 1 (Homo sapiens) (UniProt O94782)", "sequence (O94782 whole entry, looked up)": "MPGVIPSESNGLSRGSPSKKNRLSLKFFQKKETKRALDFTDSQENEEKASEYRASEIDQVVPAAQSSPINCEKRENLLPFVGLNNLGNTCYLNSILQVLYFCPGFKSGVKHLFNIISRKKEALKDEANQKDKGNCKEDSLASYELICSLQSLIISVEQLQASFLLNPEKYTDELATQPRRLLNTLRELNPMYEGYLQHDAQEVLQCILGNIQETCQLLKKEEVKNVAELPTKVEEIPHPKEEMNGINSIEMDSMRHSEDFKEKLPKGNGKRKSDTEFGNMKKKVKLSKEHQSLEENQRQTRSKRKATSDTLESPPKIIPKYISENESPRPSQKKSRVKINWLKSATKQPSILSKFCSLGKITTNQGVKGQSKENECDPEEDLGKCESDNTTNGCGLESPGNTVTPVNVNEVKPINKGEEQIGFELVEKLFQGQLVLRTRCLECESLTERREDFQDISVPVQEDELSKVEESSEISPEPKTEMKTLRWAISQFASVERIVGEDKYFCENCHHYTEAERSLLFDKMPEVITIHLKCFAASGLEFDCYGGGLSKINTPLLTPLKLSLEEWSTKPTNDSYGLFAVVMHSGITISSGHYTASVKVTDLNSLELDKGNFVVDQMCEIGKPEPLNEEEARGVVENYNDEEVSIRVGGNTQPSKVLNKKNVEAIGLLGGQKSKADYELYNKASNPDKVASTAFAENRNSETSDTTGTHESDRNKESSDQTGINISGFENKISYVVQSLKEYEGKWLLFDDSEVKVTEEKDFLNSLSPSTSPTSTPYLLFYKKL", "experiment": "Inhibitors of USP1/UAF1: Pilot qHTS (AID 504865);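 note: rhodamine fluorescence freed from ubiquitin-rhodamine substrate followed over time; top concentration of the series differs between compounds; nearly all actives have a fitted effect of over 35% in size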", "procedure,_shortened": "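1nM USP1/UAF1 + cpd, 15 min RT; start w/ Ub-Rho 150nM final; kinetic FL 480/540 nm, 6 reads q60 s. Buffer 50mM HEPES pH 7.8, 0.5mM EDTA, 1mM TCEP, 0.01% Tween-20, 0.1 mg/ml BSA.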"}, "[7]": {"experiment": "qHTS for Inhibitors of ATXN expression: Validation of Cytotoxic Assay (AID 588349)", "procedure,_shortened": "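Cytotoxicity counter-screen: ATP-based luminescent viability (CellTiter Glo) after 72 hr exposure of HEK293 cells to a compound titration at 37 degrees C.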"}, "[8]": {"experiment": "qHTS for Inhibitors of ATXN expression: Validation (AID 588378); note: series mostly up to about 57 µM; nearly all actives have a fitted effect of over 75% in size", "procedure,_shortened": "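Cells: HEK293-ATXN2-FFLuc, phenol-red free DMEM, 2 h attachment. Compound pin-transfer, 24 h, 37 degrees C, 5% CO2. CellTiter-Fluor 30 min, Ex405/Em525; Bright-Glo 5 min, luminescence 2 s exposure.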"}, "[9]": {"target": "Thyrotropin-releasing hormone receptor (Homo sapiens) (UniProt P34981)", "experiment": "qHTS for Small Molecule Agonists and Allosteric Enhancers of Human TRH Receptor: Validation Screen for Agonists (AID 493127;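 active = calcium activation more than 3 SD above the typical response in the agonist read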)", "details": "TRH receptor agonist cell assay; at 2 µM; stronger effect = higher value", "procedure,_shortened": "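Compound-evoked intracellular calcium release in fluo-8-loaded TRHR cells, read kinetically on FDSS (Ex 480/Em 530, 1 s/cycle) after 23 nL pintool transfer. Agonist phase preceded 10 nM TRH EC20 addition.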"}, "[10]": {"target": "Galactokinase (Homo sapiens) (UniProt P51570)", "experiment": "qHTS Validation Assay for Inhibitors of Human Galactokinase (GALK) (AID 493189)", "procedure,_shortened": "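Luminescence from leftover ATP (Kinase-Glo Plus, 10 min) served as read-out after a 1 h room-temperature reaction of 5 nM GALK, 100 uM galactose and 35 uM ATP at pH8.0.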"}, "[11]": {"experiment": "Validation screen for small molecules that induce DNA re-replication in SW480 colon adenocarcinoma cells (AID 504364)", "procedure,_shortened": "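Image-based DNA content read-out: Hoechst stain 40 min, total nuclear fluorescence intensity (ex 405 nm, em 500-530 nm) after 48 h compound exposure of 250 SW480 cells/well at 37 C, 5% CO2, versus DMSO vehicle.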"}, "[12]": {"target": "Estrogen receptor (Homo sapiens) (UniProt P03372)", "sequence (P03372 whole entry, looked up)": "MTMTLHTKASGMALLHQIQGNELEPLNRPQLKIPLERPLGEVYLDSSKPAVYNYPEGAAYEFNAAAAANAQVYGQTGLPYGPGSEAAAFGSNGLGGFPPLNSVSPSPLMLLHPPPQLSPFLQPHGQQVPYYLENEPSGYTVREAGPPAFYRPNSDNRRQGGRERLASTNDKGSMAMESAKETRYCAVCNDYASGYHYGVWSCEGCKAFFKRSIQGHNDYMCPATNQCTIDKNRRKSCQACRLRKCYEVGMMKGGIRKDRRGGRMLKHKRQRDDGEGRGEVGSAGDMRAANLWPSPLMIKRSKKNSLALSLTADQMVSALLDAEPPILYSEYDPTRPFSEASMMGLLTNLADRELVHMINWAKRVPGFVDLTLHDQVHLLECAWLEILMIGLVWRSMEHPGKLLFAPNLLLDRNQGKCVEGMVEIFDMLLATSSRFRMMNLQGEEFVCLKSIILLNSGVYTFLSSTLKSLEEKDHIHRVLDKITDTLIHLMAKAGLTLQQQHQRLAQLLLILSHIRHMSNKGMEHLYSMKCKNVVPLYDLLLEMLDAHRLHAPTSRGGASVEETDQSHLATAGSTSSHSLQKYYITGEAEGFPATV", "experiment": "qHTS assay for small molecule antagonists of estrogen receptor alpha signaling (AID 588513; active = well fitted curve in the direction sought with a large enough effect in the signal ratio, with a control signal flat, not every such curve was filed as active; the % refers to the signal ratio)", "procedure,_shortened": "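Beta-lactamase reporter, antagonist mode, HEK 293 GripTite cells; 0.5nM E2 stimulus, 18 h, 37 C; CCF4 dye 2 h RT; fluorescence. IC50 and efficacy from Hill fits, normalized to E2 and DMSO.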"}, "[13]": {"target": "Estrogen receptor (Homo sapiens) (UniProt P03372)", "experiment": "qHTS assay for small molecule agonists of estrogen receptor alpha signaling (AID 588514; calls by dose curve; note: nearly all actives have a fitted effect of over 70% in size)", "procedure,_shortened": "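EC50 and efficacy came from Hill fits of beta-lactamase reporter signal (CCF4 dye, 2 h at room temperature) scaled between DMSO and 20 nM 17-beta-estradiol. Agonist mode: HEK293 ER-alpha-UAS-bla cells in charcoal/dextran-stripped serum medium, 18 h compound exposure at 37 C.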"}, "[14]": {"target": "Bile acid receptor (Homo sapiens) (UniProt Q96RI1)", "sequence (Q96RI1 whole entry, looked up)": "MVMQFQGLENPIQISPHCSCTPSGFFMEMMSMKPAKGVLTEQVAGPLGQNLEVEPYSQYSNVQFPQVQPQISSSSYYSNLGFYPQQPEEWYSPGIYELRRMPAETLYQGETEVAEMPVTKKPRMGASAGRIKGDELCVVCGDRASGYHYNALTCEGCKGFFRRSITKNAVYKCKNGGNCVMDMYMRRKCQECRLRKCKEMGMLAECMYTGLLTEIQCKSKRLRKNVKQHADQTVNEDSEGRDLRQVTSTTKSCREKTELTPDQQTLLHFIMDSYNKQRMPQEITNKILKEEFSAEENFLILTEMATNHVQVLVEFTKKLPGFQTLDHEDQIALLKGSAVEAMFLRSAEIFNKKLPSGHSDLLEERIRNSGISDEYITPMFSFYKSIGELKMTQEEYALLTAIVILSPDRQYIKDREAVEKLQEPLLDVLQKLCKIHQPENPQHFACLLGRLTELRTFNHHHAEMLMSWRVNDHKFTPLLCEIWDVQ", "experiment": "qHTS assay for small molecule antagonists of farnesoid X receptor signaling (AID 588526; calls by dose curve)", "procedure,_shortened": "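Beta-lactamase reporter antagonist mode: HEK293T FXR-UAS-bla cells, titrated compound, CDCA stimulation, 16 h 37 C, CCF4 dye 2 h RT. Data normalized to CDCA 50 uM and DMSO; Hill-fit IC50.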"}, "[15]": {"target": "Glucocorticoid receptor (Homo sapiens) (UniProt P04150)", "sequence (P04150 whole entry, looked up)": "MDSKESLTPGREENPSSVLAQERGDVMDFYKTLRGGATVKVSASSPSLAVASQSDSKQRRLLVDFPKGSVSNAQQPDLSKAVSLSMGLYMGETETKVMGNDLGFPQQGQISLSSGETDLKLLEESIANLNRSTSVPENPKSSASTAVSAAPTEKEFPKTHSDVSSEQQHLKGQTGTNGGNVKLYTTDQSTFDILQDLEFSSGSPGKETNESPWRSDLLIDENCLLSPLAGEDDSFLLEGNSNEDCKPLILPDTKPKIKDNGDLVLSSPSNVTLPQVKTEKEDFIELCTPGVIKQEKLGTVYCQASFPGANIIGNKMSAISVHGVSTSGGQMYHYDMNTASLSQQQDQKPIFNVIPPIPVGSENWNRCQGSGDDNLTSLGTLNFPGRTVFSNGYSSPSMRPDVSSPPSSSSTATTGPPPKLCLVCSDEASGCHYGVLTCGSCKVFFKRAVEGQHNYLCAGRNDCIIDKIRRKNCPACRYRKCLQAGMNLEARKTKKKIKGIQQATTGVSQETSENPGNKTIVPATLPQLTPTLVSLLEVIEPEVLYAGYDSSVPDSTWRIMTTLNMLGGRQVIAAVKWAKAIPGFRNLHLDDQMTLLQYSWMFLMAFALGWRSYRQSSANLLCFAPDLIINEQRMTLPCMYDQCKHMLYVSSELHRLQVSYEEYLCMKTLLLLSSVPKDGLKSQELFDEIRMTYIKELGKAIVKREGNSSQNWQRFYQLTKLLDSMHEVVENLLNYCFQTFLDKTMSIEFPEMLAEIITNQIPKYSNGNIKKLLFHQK", "experiment": "qHTS assay for small molecule agonists of glucocorticoid receptor signaling (AID 588532; active = well fitted curve in the direction sought with a large enough effect in the signal ratio, with a control signal flat; the % refers to the signal ratio)", "details": "HeLa MMTV-bla, beta-lactamase ratio, agonist, 18 h; stronger effect = higher value; percent of dexamethasone control, DMSO zero", "procedure,_shortened": "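Agonist-mode qHTS: GRE-driven beta-lactamase in HeLa cells exposed 18 h to titrated compounds (up to 92 uM), then CCF4 ratio read after 2 h at RT; Hill-fitted EC50, efficacy relative to 0.1 uM dexamethasone.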"}, "[16]": {"target": "Glucocorticoid receptor (Homo sapiens) (UniProt P04150)", "experiment": "qHTS assay for small molecule antagonists of glucocorticoid receptor signaling (AID 588533; active = well fitted inhibition curve with a large enough effect in the signal ratio, with a control signal flat, not every such curve was filed as active; the % refers to the signal ratio)", "procedure,_shortened": "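Antagonist-mode qHTS: compound titrations added to GRE-bla HeLa cells, then dexamethasone 2 nM final; 18 h, 37 C. CCF4 FRET fluorescence normalized to dexamethasone and DMSO; IC50 from Hill fit.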"}, "[17]": {"experiment": "qHTS assay for small molecule antagonists of peroxisome proliferator-activated receptor delta signaling (AID 588535);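 note: cells co-treated with a PPAR-delta agonist as stimulator during compound exposure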", "details": "HEK293T PPARd-UAS-bla, beta-lactamase FRET ratio, 18 h; 460 nm channel", "procedure,_shortened": "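Titrations were run on PPAR-delta-UAS-bla HEK293T cells in charcoal/dextran-stripped serum, incubated 18 h at 37 C. CCF4 fluorescence (460/530 nm) after 2 h RT; Hill equation yields IC50 and maximal response.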"}, "[18]": {"target": "Androgen receptor (Homo sapiens) (UniProt P10275)", "sequence (P10275 whole entry, looked up)": "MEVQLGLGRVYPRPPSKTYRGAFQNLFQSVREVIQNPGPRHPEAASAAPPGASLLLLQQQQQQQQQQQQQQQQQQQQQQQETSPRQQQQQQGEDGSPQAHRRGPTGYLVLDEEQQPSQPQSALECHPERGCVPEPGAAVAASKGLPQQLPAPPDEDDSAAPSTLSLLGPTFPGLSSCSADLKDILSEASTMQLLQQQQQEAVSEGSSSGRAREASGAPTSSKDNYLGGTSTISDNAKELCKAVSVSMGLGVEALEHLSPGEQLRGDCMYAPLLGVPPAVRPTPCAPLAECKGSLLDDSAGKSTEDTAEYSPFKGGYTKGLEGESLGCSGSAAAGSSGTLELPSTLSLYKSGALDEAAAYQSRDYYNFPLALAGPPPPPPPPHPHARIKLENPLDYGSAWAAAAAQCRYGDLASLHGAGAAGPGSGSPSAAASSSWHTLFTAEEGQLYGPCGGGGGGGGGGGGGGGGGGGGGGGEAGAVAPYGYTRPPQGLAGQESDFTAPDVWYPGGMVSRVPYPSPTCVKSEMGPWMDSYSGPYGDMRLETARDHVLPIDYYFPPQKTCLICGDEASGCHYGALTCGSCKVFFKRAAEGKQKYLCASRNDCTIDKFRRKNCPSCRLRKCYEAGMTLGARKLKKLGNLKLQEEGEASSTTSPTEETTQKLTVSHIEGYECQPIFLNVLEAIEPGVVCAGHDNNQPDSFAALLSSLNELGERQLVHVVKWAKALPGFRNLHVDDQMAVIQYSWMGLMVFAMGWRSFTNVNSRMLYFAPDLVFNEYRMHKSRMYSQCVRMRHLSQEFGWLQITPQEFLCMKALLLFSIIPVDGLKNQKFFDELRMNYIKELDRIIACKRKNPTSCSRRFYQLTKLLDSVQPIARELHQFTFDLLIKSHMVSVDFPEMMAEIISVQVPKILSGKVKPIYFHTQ", "experiment": "qHTS assay for small molecule agonists of androgen receptor signaling (AID 588515; active = well fitted curve in the direction sought with a large enough effect in the signal ratio, with a control signal flat; the % refers to the signal ratio)", "details": "AR-UAS-bla HEK293, beta-lactamase ratio, agonist 16 h; stronger effect = higher value", "procedure,_shortened": "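Stimulation of an AR-responsive β-lactamase reporter in GripTite HEK293 cells was measured after 16 h compound exposure at 37 °C, via CCF4 fluorescence after 2 h RT. EC50 from Hill fits, normalized to R1881 at 30 nM.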"}, "[19]": {"target": "Androgen receptor (Homo sapiens) (UniProt P10275)", "experiment": "qHTS assay for small molecule antagonists of androgen receptor signaling (AID 588516; active = well fitted curve in the direction sought with a large enough effect in the signal ratio, with a control signal flat, not every such curve was filed as active; the % refers to the signal ratio; note: potency is the fitted concentration of half-maximal effect)", "procedure,_shortened": "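HEK293 AR-UAS-bla cells, 10% dialyzed FBS medium; cpd titration + R1881 10 nM final, 16 h 37 C; CCF4 2 h RT; FRET ratio; IC50/efficacy via Hill fit.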"}, "[20]": {"target": "DNA dC->dU-editing enzyme APOBEC-3G (Homo sapiens) (UniProt Q9HC16)", "experiment": "qHTS for inhibitors of Vif-A3G interactions: Validation (AID 588379)", "procedure,_shortened": "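Yellow fluorescence (Ex 488, Em 500-530) of Vif-coexpressing HeLa A3G-eYFP cells, scanned by Acumen cytometer, reports blocked A3G degradation. Cells plated at 700/well overnight at 37 deg C before compound addition, then a further overnight compound incubation at 37 deg C.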"}}, "note": "Where “and” joins values, the source holds several entries; their conditions need not be identical. Equal entries are not always repeated. Records with an inconclusive call do not appear. Entries that show only a call come without a potency. Calls of active or inactive are those of the source. Unless noted, calls come from the whole dose curve; as a rule, active = well fitted curve in the direction sought with a large enough effect; inconclusive = small, poorly fitted or top-dose-only effect, or another doubt; inactive = no such curve, though single readings can be large; an effect the other way counts as inactive or inconclusive.", "data": [{"smiles": "CCOC(=O)[C@H](CCc1ccccc1)N[C@@H](C)C(=O)N1[C@H](C(=O)O)C[C@H]2CCCC[C@@H]21", "values": [{"measurement": "Potency", "setting": "[1]", "value": "inactive"}, {"measurement": "viability change", "setting": "[1]", "value": -5.88, "unit": "%"}, {"measurement": "outcome", "setting": "[2]", "value": "inactive"}, {"measurement": "outcome", "setting": "[3]", "value": "inactive"}, {"measurement": "outcome", "setting": "[4]", "value": "inactive"}, {"measurement": "outcome", "setting": "[5]", "value": "inactive"}, {"measurement": "Potency", "setting": "[6]", "value": "inactive"}, {"measurement": "outcome", "setting": "[7]", "value": "inactive"}, {"measurement": "outcome", "setting": "[8]", "value": "inactive"}]}, {"smiles": "NC(N)=NCc1cccc(I)c1", "values": [{"measurement": "activation", "setting": "[9]", "value": "-0.0625% (inactive)"}, {"measurement": "Potency", "setting": "[1]", "value": "20.6 µM (active)"}, {"measurement": "viability change", "setting": "[1]", "value": 2.28, "unit": "%"}, {"measurement": "outcome", "setting": "[2]", "value": "inactive"}, {"measurement": "outcome", "setting": "[10]", "value": "inactive"}, {"measurement": "outcome", "setting": "[11]", "value": "inactive"}, {"measurement": "outcome", "setting": "[3]", "value": "inactive"}, {"measurement": "outcome", "setting": "[4]", "value": "inactive"}, {"measurement": "outcome", "setting": "[5]", "value": "inactive"}, {"measurement": "Potency", "setting": "[6]", "value": "inactive"}, {"measurement": "outcome", "setting": "[7]", "value": "inactive"}, {"measurement": "outcome", "setting": "[8]", "value": "inactive"}]}, {"smiles": "Cc1cc(-c2ccccc2)nnc1NCCN1CCOCC1", "values": [{"measurement": "Potency", "setting": "[6]", "value": "inactive"}]}, {"smiles": "NS(=O)(=O)Cc1noc2ccccc12", "values": [{"measurement": "Potency", "setting": "[6]", "value": "inactive"}]}, {"smiles": "CCCCC(CC)COC(=O)c1ccc(N(C)C)cc1", "note": "(stereo not drawn)", "values": [{"measurement": "Potency", "setting": "[12]", "value": "inactive"}, {"measurement": "Potency", "setting": "[13]", "value": "inactive"}, {"measurement": "outcome", "setting": "[14]", "value": "inactive"}, {"measurement": "activation", "setting": "[15]", "value": "-4.68% (inactive)"}, {"measurement": "outcome", "setting": "[16]", "value": "inactive"}, {"measurement": "max response", "setting": "[17]", "value": "0.453% and -4.75%"}]}, {"smiles": "NCCNc1cccc2ccccc12", "values": [{"measurement": "Potency", "setting": "[6]", "value": "inactive"}, {"measurement": "activation", "setting": "[18]", "value": "6.42% (inactive)"}, {"measurement": "Potency", "setting": "[19]", "value": "39.8 µM (active)"}, {"measurement": "activation", "setting": "[15]", "value": "3.88% (inactive) and -4.01% (inactive)"}, {"measurement": "outcome", "setting": "[16]", "value": "inactive"}, {"measurement": "max response", "setting": "[17]", "value": 22, "unit": "%"}]}, {"smiles": "CCOc1ccc(NC(C)=O)cc1", "values": [{"measurement": "Potency", "setting": "[6]", "value": "inactive"}, {"measurement": "Potency", "setting": "[12]", "value": "inactive"}, {"measurement": "Potency", "setting": "[13]", "value": "inactive"}, {"measurement": "activation", "setting": "[18]", "value": "13.2% (inactive) and 14.9% (inactive)"}, {"measurement": "Potency", "setting": "[19]", "value": "inactive"}, {"measurement": "outcome", "setting": "[14]", "value": "inactive"}, {"measurement": "activation", "setting": "[15]", "value": "0.725% (inactive)"}, {"measurement": "outcome", "setting": "[16]", "value": "inactive"}]}, {"smiles": "CC(C)(C)CC(C)(C)c1ccc(O)c(-n2nc3ccccc3n2)c1", "values": [{"measurement": "Potency", "setting": "[6]", "value": "inactive"}, {"measurement": "Potency", "setting": "[13]", "value": "inactive"}, {"measurement": "activation", "setting": "[15]", "value": "-3.64% (inactive)"}]}, {"smiles": "CN1CCc2cccc3c2[C@H]1Cc1ccc(O)c(O)c1-3", "values": [{"measurement": "Potency", "setting": "[6]", "value": "inactive"}, {"measurement": "outcome", "setting": "[20]", "value": "inactive"}]}, {"smiles": "CCCCCCCCCCCCCC(=O)OC(C)C", "values": [{"measurement": "Potency", "setting": "[6]", "value": "inactive"}, {"measurement": "Potency", "setting": "[12]", "value": "inactive"}, {"measurement": "Potency", "setting": "[19]", "value": "inactive"}, {"measurement": "activation", "setting": "[15]", "value": "5.08% (inactive)"}, {"measurement": "outcome", "setting": "[16]", "value": "inactive"}]}]}
